PfHsp90 set2 = inhibits growth of yeast expressing Plasmodium falciparum Hsp90; S. cerevisiae expressing PfHsp90, BacTiter-Glo ATP, 48 h; yeast lacking PDR1 and PDR3 efflux regulators; inhibition, % at 9.4 µM; hit rate 0.32% among 310,000; AID 504621;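 active = every replicate shows inhibition above about 80%, whatever the replicate mean, limit read from the data; inconclusive = mean inhibition reaches the set limit but some replicate falls short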;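 also: 0% = DMSO neutral controls and 100% = 20 µM radicicol positive controls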
SKKanGAS inh = inhibitors of SKKanGAS S. pyogenes growth in kanamycin (SK-promoter or general growth effect); hit rate 1.3% among 300,000; inhibition, % at 7.5 µM; BacTiter-Glo, 6 h;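 active = mean replicate score, as percent of positive control median, at least 50; inconclusive = mean below 50 but one replicate at or above 50; inactive = mean and every replicate below 50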;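 also: strain carries kanamycin resistance gene driven by streptokinase promoter and grows in 40 µg/ml kanamycin; loss of luminescence reflects streptokinase promoter inhibition or plain growth inhibition; 0% = median of DMSO wells and 100% = positive control at its reference dose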
tim23-1 inh = growth inhibitors of tim23-1 mutant yeast; S. cerevisiae tim23-1 growth, BacTiter-Glo luminescence, 24 h; inhibition, % at 20 µM; hit rate 1.3% among 330,000; AID 463212;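 active = growth inhibition of the mutant yeast at or above 50%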;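 also: temperature-sensitive mutant grown at 25 °C; plate controls were DMSO-treated mutant yeast for no effect and medium wells lacking yeast for full effect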
NALP1 yeast inh = NALP1 inhibition; inhibition, % at 10 µM; hit rate 0.61% among 280,000; S. cerevisiae NALP1/ASC/caspase-1 growth, X-gal OD620, 72 h; in the data active = inhibition mostly above about 24%, no sharp cut-off; inactive = mostly below about 32%
tim10-1 inh = growth inhibitors of tim10-1 mutant yeast. inhibition, % at 20 µM. hit rate 2.2% among 330,000. S. cerevisiae tim10-1 ts strain growth, BacTiter-Glo, 24 h;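 active = inhibition of at least 40%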;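 also: mutant grown at 25 °C; 0% = DMSO wells with yeast and 100% = wells holding no yeast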
TIM10 inh = TIM10 yeast growth inhibition; hit rate 1.4% among 330,000; inhibition, % at 10 µM; AID 463195; S. cerevisiae TIM10 strain growth, BacTiter-Glo luminescence, 24 h;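 active = inhibition of 40% or more at the single tested concentration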;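 also: wild-type TIM10 isogenic control strain grown at permissive 25 °C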
TIM10 conf = confirmation of TIM10 yeast growth inhibitors; shares compounds with TIM10 inh; S. cerevisiae tim10 strain growth, BacTiter-Glo luminescence, 24 h; inhibition, % at 10 µM; hit rate 63% among 4,600;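 active = inhibition of yeast growth at or above a set limit in either of two replicates at 10 µM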;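 also: this counterscreen used the strain with wild-type TIM10; 0% = yeast with DMSO and 100% = medium wells lacking yeast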
* hit, by the source's call; ? = inconclusive; . = not tested or not shown. Compounds with a hit are over-represented: about 4.8% of the library has one in this group of screens.

SMILES	PfHsp90 set2	SKKanGAS inh	tim23-1 inh	NALP1 yeast inh	tim10-1 inh	TIM10 inh	TIM10 conf
CC1(C)CC[C@]2(C(=O)O[C@@H]3O[C@H](CO)[C@@H](O)[C@H](O)[C@H]3O)CC[C@]3(C)C(=CCC4[C@@]5(C)CC[C@H](O[C@@H]6O[C@H](C(=O)O)[C@@H](O[C@H]7OC[C@@H](O)[C@@H](O)[C@@H]7O)[C@H](O)[C@H]6O)C(C)(C)C5CC[C@]43C)[C@@H]2C1 (stereo partly specified)	-7	.	14	.	6	-7	.
O=C(Nc1ccc2c(c1)Cc1ccccc1-2)c1ccncc1	24	-4	43	49	18	57*	4
Cc1cc(N/N=C/c2ccccc2O)c2ccccc2n1	-19	-1	32	23	29	59*	27*
O=C(NCC1CCCO1)c1c(O)nc2sccn2c1=O (stereo unspecified)	.	.	35	.	3	-8	.
CC1=CC(C)(C)Nc2ccc(OC(=O)CN3C(=O)c4cccc5cccc(c45)C3=O)cc21	-13	3	.	23	.	.	.
CN(C)c1ccc(/C=C/C(=O)c2ccc3c(c2)OCCO3)cc1[N+](=O)[O-]	-2	-1	41	35	36	43*	25
Cc1cc(C)c(-n2c(C)cc(/C=C3/NC(=O)NC3=O)c2C)c(C)c1	.	10	23	8	38	52*	-13
Cc1ccc(-c2[nH]nc3c2C(c2ccoc2)C(C#N)=C(N)O3)cc1C (stereo unspecified)	26	-4	42	-12	39	41*	30
COc1ccc(/C=N/NC(=O)OC(C)(C)C)cc1OC	-18	-2	10	30	14	6	.
COc1cccc(NC(=O)CSc2nnc(Cn3cnc([N+](=O)[O-])n3)n2C)c1	-27	-1	1	16	5	8	.
COc1ccc(-c2nc3ccc(C)cn3c2NCc2ccccc2)cc1SC1CCCCC1	-17	16	6	.	5	17	.
Cc1cccc(CS(=O)(=O)Cc2ccc(C(=O)NCCCN3CCOCC3)o2)c1	32	4	-1	9	-1	7	.
CSc1nnc(-c2ccccc2)o1	6	-1	11	2	-26	-7	.
Cc1[nH]c(=S)sc1Cc1ccc(Cl)c(Cl)c1	.	28	18	14	28	42*	-13
CCCN(CC(=O)Nc1ccccc1OC)C(=O)c1ccc(S(=O)(=O)Nc2ccccc2OC)cc1	42	.	.	.	.	.	.
CCOc1ccc(C=NN2CCCCCC2)cc1OCC	-13	.	.	.	.	.	.
CC(=O)Oc1ccc(/C=N/NC(=S)Nc2ccccc2)cc1	-13	-4	48	3	22	41*	26
Cc1ccc2nc(N(CCCN(C)C)C(=O)c3ccc(S(=O)(=O)N4CCc5ccccc5C4)cc3)sc2c1	5	14	36	8	38	45*	29
Cc1nc(-c2ccc(F)cc2)c(CC(=O)N(C)CC(=O)Nc2ccc(F)cc2)s1	-23	-10	27	.	17	8	.
Cc1ccc(N2CC(O)=C(c3nc4ccccc4c(=O)[nH]3)C2=N)cc1C	18	17	46	-4	13	47*	21
O=C(CN1CCC(n2nnc3ccccc32)CC1)NCc1cccs1	-32	1	13	-10	19	-5	.
Cc1ccc(S(=O)(=O)NCCSc2nnnn2-c2cc(C)ccc2C)cc1	-4	-4	24	-6	30	45*	9
COc1nccc(C(F)(F)F)c1C(=O)NC(=O)Nc1c(C)cccc1C	0	25	13	-4	7	40*	6
S=C(NCC1CCCCC1)Nc1ccc(Oc2ccccc2)cc1	-10	54*	23	24	40	54*	30*
Cc1[nH][nH]c(=O)c1C(c1c(C)[nH][nH]c1=O)c1cn(Cc2ccc(F)cc2)c2ccccc12	-15	.	.	35	.	.	.
SMILES	PfHsp90 set2	SKKanGAS inh	tim23-1 inh	NALP1 yeast inh	tim10-1 inh	TIM10 inh	TIM10 conf
COc1ccc(CNC(=S)NC(C)CCc2ccccc2)cc1 (stereo unspecified)	0	-7	10	13	32	53*	21
CCNC(=O)CSc1nnc(-c2ccccc2Br)n1-c1cccc(C(F)(F)F)c1	16	5	-2	22	23	47*	6
N/C(=N\OC(=O)/C=C/c1ccccc1Cl)c1ccccn1	-19	-9	48	3	36	51*	55*
Cc1cc(Nc2ccc3ccccc3c2)n2ncnc2n1	16	.	33	-3	32	3	.
CC(C)Oc1ccc(C(=O)Nc2ccc(N(C)C)cc2)cc1	9	3	24	32	15	50*	-22
CCOC(=O)c1cc(-c2cccc([N+](=O)[O-])c2)n[nH]1	11	-7	0	30*	36	48*	28*
COc1ccc(C(=O)/C=C/c2ccccc2F)c(OC(=O)c2ccc([N+](=O)[O-])cc2)c1	-4	-1	-1	-5	38	44*	41*
OCC1(Cc2ccc(Cl)cc2)CCN(Cc2ccccc2F)CC1	.	-2	13	2	3	10	.
C/C(=N\NC(=S)Nc1ccccc1C)c1cc2ccccc2o1	-28	13	33	.	25	42*	22
COc1ccc(-c2[nH]ncc2Oc2ccccc2OC)c(O)c1	.	-2	46	10	31	52*	29
Cc1cc(Sc2ncnc(N)c2[N+](=O)[O-])ncn1	-3	0	30	5	27	42*	27
N/C(=N\OC(=O)c1ccccc1)c1ccncc1	2	-4	4	38	-8	4	.
Clc1ccc2c(c1)C(N1CCNCC1)Cc1ccccc1S2 (stereo unspecified)	0	17	4	8	22	48*	-40
CCOc1ccccc1-c1nnc(CS(=O)(=O)c2ccccc2)o1	-3	-14	23	-7	27	-3	.
COc1ccc(Sc2cc(C(F)(F)F)nc(-c3ccccn3)n2)cc1	-12	21	34	6	37	45*	31*
O=C(CSc1ccccc1C(=O)O)c1ccccc1	-26	2	-11	9	-14	-10	.
O=C(/C=C/c1ccc2ccccc2c1)c1ccoc1	-24	-2	17	5	20	23	.
CCOC(=O)[C@@H]1[C@H]2COc3ccccc3[C@@H]2N2C(=O)N(c3ccc(Br)cc3)C(=O)[C@]12C	7	.	35	.	-2	9	.
O=C(Cn1c2ccc(F)cc2c2nc3n(c(=O)c21)CCS3)Nc1ccc(Cl)cc1F	-22	30	8	11	38	41*	34*
O=C(C1CCCN(S(=O)(=O)c2cccs2)C1)N1CCN(C2CCCCC2)CC1 (stereo unspecified)	4	-3	15	-10	6	-5	.
COc1ccccc1-n1c(=O)c(C#N)c(-c2ccc([N+](=O)[O-])cc2)c2cc(C(=O)c3cc(F)ccc3O)cnc21	-9	15	16	3	16	13	.
